Source: PubChem BioAssay (Tox21)
Several values for one entry are separate records, joined by “and”; a condition that tells them apart may be missing. Equal entries are not always repeated. Records with an inconclusive call do not appear. Activity calls are given as the source filed them. Unless noted, calls come from the whole dose curve; as a rule, active = well fitted curve in the direction sought with a large enough effect in the repeat runs; inconclusive = weak or mixed curves; inactive = no such curve, though single readings can be large; an effect the other way counts as inactive or inconclusive.

Key:
[1] = qHTS assay to identify small molecule antagonists of the estrogen receptor alpha (ER-alpha) signaling pathway using the BG1 cell line in the presence of 0.1 nM 17-beta-estradiol - cell viability counter screen (AID 1259241); note: nearly all actives have a fitted effect of over 40% in size; note: potency is the fitted concentration of half-maximal effect
Method in brief: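 Estradiol-stimulated (0.1 nM) VM7Luc4E2 cells exposed to compounds 22 hr; viability measured by fluorescence of cleaved CellTiter-Fluor substrate after 30 min.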

[2] = qHTS assay to identify small molecule antagonists of the androgen receptor (AR) signaling pathway using the MDA cell line in the presence of 0.5 nM R1881 - cell viability counter screen (AID 1259242); note: nearly all actives have a fitted effect of over 45% in size; note: potency is the fitted concentration of half-maximal effect
Method in brief: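 Steps: plate MDA-kb2 cells, rest 5 hr at 37C without CO2; pin in compounds in DMSO; add R1881 to 0.5 nM final; incubate 16 hr; add CellTiter-Fluor, 30 min; read fluorescence.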

[3] = biological target: Estrogen receptor (Homo sapiens) (UniProt P03372); test: qHTS assay to identify small molecule antagonists of the estrogen receptor alpha (ER-alpha) signaling pathway using the BG1 cell line in the presence of 0.1 nM 17-beta-estradiol (AID 1259244); note: nearly all actives have a fitted effect of over 50% in size; note: potency is the fitted concentration of half-maximal effect
Method in brief: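 Antagonist mode: compounds in DMSO are pinned onto VM7Luc4E2 reporter cells, 0.1 nM final 17beta-estradiol is added, and after 22 h at 37C luciferase luminescence is measured with ONE-Glo.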

[4] = qHTS assay to identify small molecule HDAC inhibitors - cell viability counter screen (AID 1259365); note: nearly all actives have a fitted effect of over 50% in size; note: potency is the fitted concentration of half-maximal effect
Method in brief: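 After overnight seeding at 1,500 cells per well, wild-type HCT-116 cultures took up compounds in DMSO for 2hr at 37 C. Viable cell content came from luminescence with CellTiter-Glo.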

[5] = qHTS assay to identify small molecule agonists of the sonic hedgehog signaling (Shh) pathway - cell viability counter screen (AID 1259366); note: nearly all actives have a fitted effect of over 50% in size; note: potency is the fitted concentration of half-maximal effect
Method in brief: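 Same-well cytotoxicity read. Gli1-Luc reporter 3T3 cells; compounds 24hr, 37C/5% CO2; CellTiter-Fluor fluorescence.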

[6] = qHTS assay to identify small molecule antagonists of the sonic hedgehog signaling (Shh) pathway - cell viability counter screen (AID 1259367); note: nearly all actives have a fitted effect of over 55% in size; note: potency is the fitted concentration of half-maximal effect
Method in brief: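 Conditioned medium drove Shh signaling in 3T3 Gli1-Luc cells exposed to compounds at 37C and 5% CO2. Viability was determined from CellTiter-Fluor fluorescence, with reagent incubated 1 hr after 23 hr of treatment.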

[7] = qHTS assay to identify small molecule agonists of the sonic hedgehog signaling (Shh) pathway (AID 1259368; calls by dose curve;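 note: NIH/3T3-derived 3T3Gli1-Luc cells carrying a stable Gli1-driven firefly luciferase reporter; series mostly up to about 92 µM; nearly all actives have a fitted effect of over 15% in size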)
Method in brief: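 Cells of a mouse NIH/3T3 clone stably expressing luciferase under the Gli1 transcriptional response element are exposed to test chemicals for 24 hr at 37 C. Pathway activation is detected as a rise in luminescence.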

[8] = qHTS assay to identify small molecule antagonists of the sonic hedgehog signaling (Shh) pathway (AID 1259369; calls by dose curve; note: nearly all actives have a fitted effect of over 45% in size; note: potency is the fitted concentration of half-maximal effect)
Method in brief: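 Cells are plated and held 4hr at 37 C, compounds (DMSO) are pinned in, conditioned medium is added to stimulate the pathway, and after 24hr luciferase reagent is added for 30min before luminescence is read.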

[9] = qHTS assay to identify small molecule antagonists of the estrogen receptor beta (ER-beta) signaling pathway - cell viability counter screen (AID 1259382); note: nearly all actives have a fitted effect of over 55% in size; note: potency is the fitted concentration of half-maximal effect
Method in brief: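 Cytotoxicity counter screen multiplexed with the beta-lactamase antagonist assay: GripTite HEK293T ER-beta-bla cells were treated 16 hr with test chemicals in the presence of 1nM 17-beta-estradiol, and viability was measured by CellTiter-Glo.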

[10] = qHTS assay to identify small molecule agonists or antagonists of the thyroid stimulating hormone receptor (TSHR) signaling pathway - wild type cell line counter screen (AID 1259384; calls by dose curve)
Method in brief: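 Wild-type HEK293 cells were plated 18 h at 37 C/5% CO2, pin-dosed with compound plus Ro20-1724 medium, held 30 min at room temperature, then given cAMP-d2 and anti-cAMP-cryptate; fluorescence was read after 1 h. Fifteen concentrations, triplicate.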

[11] = biological target: Thyrotropin receptor (Homo sapiens) (UniProt P16473); test: qHTS assay to identify small molecule antagonists of the thyroid stimulating hormone receptor (TSHR) signaling pathway (AID 1259385; calls by dose curve; note: nearly all actives have a fitted effect of over 20% in size; note: potency is the fitted concentration of half-maximal effect)
Method in brief: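 TSHR-HEK293 cells were plated and held 18 h at 37C/5% CO2, then given compound plus Ro20-1724 and stimulated with TSH at 1.5 ng/mL final. After 30 min at room temperature, cAMP was detected with cAMP-d2/anti-cAMP-cryptate (1 h) by fluorescence.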

[12] = qHTS assay to identify small molecule phospholipidosis (PLD) inducers (AID 1259344; active = well fitted curve in the direction sought with a large enough effect; an effect the other way counts as inactive or inconclusive)
Method in brief: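 After 4 h attachment on collagen I, HepG2 cells were dosed with compound alongside LipidTOX Red, kept 24 h at 37 C, fixed, and imaged for lamellar phospholipid pits.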

[13] = qHTS assay to identify small molecule HDAC inhibitors (AID 1259364);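 note: wild-type HCT-116 cells with endogenous class I/II HDAC activity; top concentration of the series differs between compounds; nearly all actives have a fitted effect of over 45% in size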
Method in brief: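 Cells (HCT-116, wild type) are seeded at 1,500 per well, incubated overnight, treated with compound in DMSO for 2 hr, then developed with HDAC-Glo I/II reagent for 30 min at room temperature.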

[14] = biological target: Estrogen receptor beta (Homo sapiens) (UniProt Q92731); test: qHTS assay to identify small molecule antagonists of the estrogen receptor beta (ER-beta) signaling pathway (AID 1259378; active = well fitted inhibition curve with a large enough effect in the signal ratio in the repeat runs, not every such curve was filed as active; the % refers to the signal ratio; note: potency is the fitted concentration of half-maximal effect)
Method in brief: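 ER-beta-UAS-bla HEK293T (GripTite) cells in 2% charcoal-stripped FBS medium were preincubated 6 hr at 37C, dosed with compound, then stimulated with 1 nM E2 (final) for 16 hr; beta-lactamase reporter read by B/G FRET fluorescence after 2 hr substrate loading.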

[15] = qHTS assay to identify small molecule agonists of the estrogen receptor beta (ER-beta) signaling pathway - cell viability counter screen (AID 1259380); note: nearly all actives have a fitted effect of over 30% in size; note: potency is the fitted concentration of half-maximal effect
Method in brief: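 Cytotoxicity is measured in parallel with the reporter screen: after 16 hr compound exposure at 37C and a 2 hr LiveBLAzer step, CellTiter-Glo is added to the same ER-beta-UAS-bla HEK293T wells and luminescence read after 30 min.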

[16] = biological target: Estrogen receptor (Homo sapiens) (UniProt P03372); test: qHTS assay to identify small molecule agonists of the estrogen receptor alpha (ER-alpha) signaling pathway in the presence of an antagonist (AID 1259383; calls by dose curve; note: top concentration of the series differs between compounds; nearly all actives have a fitted effect of over 15% in size)
Method in brief: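 Agonist-mode confirmation in the presence of the ER antagonist ICI-182,780 at 10.0nM final. Breast-derived VM7Luc4E2 reporter cells were exposed to compounds for 22hr, and ERE-driven luciferase was quantified by luminescence.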

[17] = qHTS assay to identify small molecule agonists of the androgen receptor (AR) signaling pathway in the presence of an antagonist - cell viability counter screen (AID 1259379); note: nearly all actives have a fitted effect of over 25% in size; note: potency is the fitted concentration of half-maximal effect
Method in brief: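 Cytotoxicity is assessed by CellTiter-Fluor in MDA-kb2 cells carrying an MMTV-driven luciferase reporter. Cells receive 3.0uM nilutamide plus compounds at 15 concentrations and incubate 16 hr at 37C without CO2 before fluorescence reading.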

[18] = biological target: Estrogen receptor beta (Homo sapiens) (UniProt Q92731); test: qHTS assay to identify small molecule agonists of the estrogen receptor beta (ER-beta) signaling pathway (AID 1259377; active = well fitted activation curve with a large enough effect in the signal ratio in the repeat runs, not every such curve was filed as active; the % refers to the signal ratio)
Method in brief: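 Read-out: beta-lactamase FRET fluorescence. Cell line: ER-beta-UAS-bla HEK293T in 2% charcoal-stripped FBS. Exposure: 16 hr at 37C. Substrate step: 2 h at room temperature.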

[19] = biological target: Androgen receptor (Homo sapiens) (UniProt P10275); test: qHTS assay to identify small molecule agonists of the androgen receptor (AR) signaling pathway in the presence of an antagonist (AID 1259381; calls by dose curve; note: nearly all actives have a fitted effect of over 15% in size)
Method in brief: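 Agonist-mode confirmation screen: human MDA-kb2 cells stably expressing luciferase under an MMTV promoter bearing AR and GR response elements, co-treated with 3.0uM nilutamide (final). Luminescence measured after 16hr compound incubation.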

Measured: Potency

Thyrotropin receptor (Homo sapiens), sequence (P16473 whole entry, looked up): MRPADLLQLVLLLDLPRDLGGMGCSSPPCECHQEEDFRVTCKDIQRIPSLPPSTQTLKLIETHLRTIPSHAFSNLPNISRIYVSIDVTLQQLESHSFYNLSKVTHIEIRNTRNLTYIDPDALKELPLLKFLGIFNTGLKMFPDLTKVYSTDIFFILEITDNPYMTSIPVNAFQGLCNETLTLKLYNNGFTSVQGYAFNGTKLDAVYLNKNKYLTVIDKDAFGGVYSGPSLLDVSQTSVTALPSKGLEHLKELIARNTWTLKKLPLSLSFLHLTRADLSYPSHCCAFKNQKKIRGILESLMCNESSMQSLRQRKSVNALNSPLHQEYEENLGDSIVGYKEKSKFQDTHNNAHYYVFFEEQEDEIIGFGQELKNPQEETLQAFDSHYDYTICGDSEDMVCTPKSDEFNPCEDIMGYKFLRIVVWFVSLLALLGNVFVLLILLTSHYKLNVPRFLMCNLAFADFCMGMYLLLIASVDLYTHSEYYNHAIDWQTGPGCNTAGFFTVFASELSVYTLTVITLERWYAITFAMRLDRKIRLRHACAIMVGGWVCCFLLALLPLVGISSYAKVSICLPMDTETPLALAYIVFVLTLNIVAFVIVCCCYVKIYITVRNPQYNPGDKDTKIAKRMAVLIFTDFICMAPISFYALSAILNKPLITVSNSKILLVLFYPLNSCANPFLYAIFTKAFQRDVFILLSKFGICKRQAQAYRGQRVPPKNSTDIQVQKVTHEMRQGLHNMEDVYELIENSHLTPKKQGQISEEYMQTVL
Estrogen receptor beta (Homo sapiens), sequence (Q92731 whole entry, looked up): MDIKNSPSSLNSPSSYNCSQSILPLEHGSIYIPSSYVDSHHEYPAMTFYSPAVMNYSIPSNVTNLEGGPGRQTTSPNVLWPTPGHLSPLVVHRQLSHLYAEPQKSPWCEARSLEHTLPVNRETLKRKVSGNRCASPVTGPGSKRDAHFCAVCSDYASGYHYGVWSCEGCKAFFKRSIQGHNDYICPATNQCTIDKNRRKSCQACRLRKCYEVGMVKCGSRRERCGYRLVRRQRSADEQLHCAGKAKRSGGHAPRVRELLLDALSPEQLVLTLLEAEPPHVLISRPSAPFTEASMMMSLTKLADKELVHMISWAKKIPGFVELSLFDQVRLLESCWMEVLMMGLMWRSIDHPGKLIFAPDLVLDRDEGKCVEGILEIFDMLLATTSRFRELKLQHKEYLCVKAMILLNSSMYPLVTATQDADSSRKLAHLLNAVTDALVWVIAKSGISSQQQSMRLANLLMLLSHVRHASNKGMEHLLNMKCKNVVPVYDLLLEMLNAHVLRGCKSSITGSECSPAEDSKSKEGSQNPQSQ
Estrogen receptor (Homo sapiens), sequence (P03372 whole entry, looked up): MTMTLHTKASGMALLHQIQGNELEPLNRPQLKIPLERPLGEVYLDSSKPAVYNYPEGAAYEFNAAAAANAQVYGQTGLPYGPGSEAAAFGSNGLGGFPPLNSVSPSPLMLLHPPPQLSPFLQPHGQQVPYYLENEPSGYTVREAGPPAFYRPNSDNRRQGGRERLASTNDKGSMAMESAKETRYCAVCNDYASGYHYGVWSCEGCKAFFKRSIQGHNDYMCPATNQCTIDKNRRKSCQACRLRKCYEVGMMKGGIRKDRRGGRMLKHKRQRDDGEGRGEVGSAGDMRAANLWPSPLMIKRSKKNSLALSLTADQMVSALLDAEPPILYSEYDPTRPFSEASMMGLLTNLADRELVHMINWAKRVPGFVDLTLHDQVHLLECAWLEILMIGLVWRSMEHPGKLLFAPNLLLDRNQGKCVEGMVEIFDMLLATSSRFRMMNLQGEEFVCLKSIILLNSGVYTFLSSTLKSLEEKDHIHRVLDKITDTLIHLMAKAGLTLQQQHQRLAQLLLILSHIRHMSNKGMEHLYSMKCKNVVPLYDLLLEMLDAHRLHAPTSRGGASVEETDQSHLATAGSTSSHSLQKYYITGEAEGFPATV
Androgen receptor (Homo sapiens), sequence (P10275 whole entry, looked up): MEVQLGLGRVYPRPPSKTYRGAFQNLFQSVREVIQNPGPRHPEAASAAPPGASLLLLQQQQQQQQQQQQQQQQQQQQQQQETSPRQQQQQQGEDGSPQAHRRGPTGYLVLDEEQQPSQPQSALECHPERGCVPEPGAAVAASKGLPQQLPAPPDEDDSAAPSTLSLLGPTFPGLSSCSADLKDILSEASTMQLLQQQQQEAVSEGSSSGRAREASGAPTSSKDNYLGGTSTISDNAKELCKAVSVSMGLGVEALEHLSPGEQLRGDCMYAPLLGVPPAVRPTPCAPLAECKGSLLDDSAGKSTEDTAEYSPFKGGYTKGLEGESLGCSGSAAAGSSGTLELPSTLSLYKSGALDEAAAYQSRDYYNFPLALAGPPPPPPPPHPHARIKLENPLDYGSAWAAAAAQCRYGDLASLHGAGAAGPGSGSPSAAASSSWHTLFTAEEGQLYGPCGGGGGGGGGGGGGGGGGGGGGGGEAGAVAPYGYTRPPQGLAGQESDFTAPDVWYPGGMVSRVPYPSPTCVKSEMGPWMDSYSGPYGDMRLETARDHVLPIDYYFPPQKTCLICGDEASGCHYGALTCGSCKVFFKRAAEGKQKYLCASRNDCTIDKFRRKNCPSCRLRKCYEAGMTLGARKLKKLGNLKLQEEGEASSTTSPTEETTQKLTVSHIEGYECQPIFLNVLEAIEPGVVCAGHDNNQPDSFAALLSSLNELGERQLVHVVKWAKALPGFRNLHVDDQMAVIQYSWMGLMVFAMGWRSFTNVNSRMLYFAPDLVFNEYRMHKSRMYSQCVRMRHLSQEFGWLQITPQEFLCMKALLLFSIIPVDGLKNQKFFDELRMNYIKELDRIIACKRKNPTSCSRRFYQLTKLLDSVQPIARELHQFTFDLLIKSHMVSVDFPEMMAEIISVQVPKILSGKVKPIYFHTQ

Nc1ccccc1O
active: [1] 53.8 µM | [3] 30.2 µM | [5] 24 µM | [6] 19.1 µM | [8] 6.77 µM
inactive: [2] | [4] | [7] | [9] | [10] | [11]

O=c1c(-c2ccccc2)c1-c1ccccc1
active: [5] 13.3 µM | [8] 5.96 µM | [14] 10.6 µM
not listed: [3] | [6] | [17] | [18] | [19]
inactive: all other assays above

CCCCCCCC/C=C\CCCCCCCCOCCO
active: [1] 63.1 µM | [2] 20 µM | [3] 2.51 µM | [6] 63.1 µM | [8] 14.1 µM | [17] 28.2 µM | [15] 28.2 µM | [9] 28.2 µM | [11] 89.1 µM
inactive: [13] | [7] | [16] | [10]

CCCCCCCC[N+](CCCCCCCC)(CCCCCCCC)CCCCCCCC
active: [1] 61 µM | [2] 9.67 µM | [3] 2.16 µM | [4] 61 µM | [5] 17.2 µM | [6] 27.3 µM | [8] 0.768 µM | [15] 30.6 µM | [9] 21.6 µM | [11] 61 µM
inactive: [13] | [7] | [16]

CCC(CN)=C(c1ccccc1)c1ccccc1
active: [14] 23.7 µM | [15] 21.1 µM
not listed: [4] | [8] | [9] | [11] | [12] | [17]
inactive: all other assays above

CCC(C)(C)C1CCCCC1OC(C)=O (stereo unspecified)
not listed: [4] | [12] | [14] | [17] | [18] | [19]
inactive: all other assays above

O=CC=C(c1ccccc1)c1ccccc1
active: [3] 69.1 µM | [5] 49 µM | [14] 7.76 µM | [15] 27.5 µM | [9] 27.5 µM
inactive: [1] | [2] | [13] | [4] | [7] | [16] | [10] | [11]

COc1cccc(N)c1
not listed: [3] | [10] | [12] | [14] | [15] | [16] | [18] | [19]
inactive: all other assays above

C/C=C1/C(=O)C[C@H]2[C@@H]3CCC4=CC(=O)CC[C@]4(C)[C@H]3CC[C@]12C
active: [17] 54.3 µM
inactive: [1] | [2] | [13] | [4] | [6] | [7] | [9] | [16]

Oc1cccc2cc3cccc(O)c3c(O)c12
not listed: [3] | [12] | [14] | [16] | [17] | [18] | [19]
inactive: all other assays above

CCN(C(=O)N(CC)c1ccccc1)c1ccccc1
not listed: [3] | [8] | [12] | [14] | [16] | [17] | [18] | [19]
inactive: all other assays above

S=c1[nH]c2ccccc2s1
inactive: [1] | [2] | [12] | [4] | [18] | [17]
active: [6] 48.6 µM | [8] 21.7 µM

CCN(C(=O)c1cc(C)cc(OC[C@H](C)Nc2ccncc2)c1)C(C)C
not listed: [3] | [8] | [10] | [12] | [14] | [16] | [18] | [19]
inactive: all other assays above

Cc1ccc(O)c(C(C)(C)C)c1
inactive: [1] | [2] | [13] | [5] | [6] | [7] | [17] | [9] | [10] | [11]

O=C(Nc1cccc(Cl)c1)OCC#CCCl
active: [1] 61.1 µM | [2] 61.1 µM | [5] 27.3 µM | [6] 24.3 µM | [8] 5.45 µM | [17] 54.5 µM | [15] 54.5 µM
inactive: [13] | [7] | [16] | [10] | [11]

C1CCCC1
not listed: [3] | [12] | [16] | [17] | [19]
inactive: all other assays above

CC(C)(C)CC(C)(C)c1ccc(OCCOCC[N+](C)(C)Cc2ccccc2)cc1
active: [2] 43.2 µM and 21.1 µM | [5] 48.5 µM | [8] 4.22 µM | [14] 26.6 µM | [15] 27.3 µM and 16.8 µM | [9] 27.3 µM and 15 µM
not listed: [3] | [4] | [6] | [17] | [19]
inactive: all other assays above

CC(C)c1ccc2c(c1)CC[C@H]1[C@](C)(CN)CCC[C@]21C
active: [2] 48.6 µM | [5] 48.6 µM | [8] 15.4 µM | [14] 61.1 µM | [17] 43.3 µM | [15] 54.5 µM | [9] 61.1 µM
inactive: [1] | [13] | [4] | [7] | [10]

Nc1c(Cl)cc(Cl)cc1Cl
not listed: [3] | [12] | [14] | [16] | [17] | [18] | [19]
inactive: all other assays above
